The record followed here is PubChem BioAssay.

Several values for one entry are separate records, joined by “and”; a condition that tells them apart may be missing. Equal entries are not always repeated. Activity calls are given as the source filed them. Unless noted, the rule behind the calls is not given here.

Test system in the first test: not listed separately
The test is described as follows: compounds altering viability of human ES cells (AID 493140).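 Note: cells exposed to compounds for four days before counting.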 Particulars: human embryonic stem cell survival screen; stronger effect = higher value.
Regarding `OCCN1CCN(CCCN2c3ccccc3Sc3ccc(C(F)(F)F)cc32)CC1`, the survival was 5.33 (inactive).

For `NS(=O)(=O)c1cc2c(cc1Cl)NC=NS2(=O)=O`, the survival is 13.6 (inactive).

`O=C1C(CCS(=O)c2ccccc2)C(=O)N(c2ccccc2)N1c1ccccc1` (stereo not drawn): the survival is 40.2 (inactive).

`Cc1ccccc1C(OCCN(C)C)c1ccccc1` (stereo not drawn): the survival is 11.9 (inactive).

`CCc1nc(N)nc(N)c1-c1ccc(Cl)cc1`: the survival is 16.9 (inactive).

Consider `COc1cc2nc(N(C)CCCNC(=O)C3CCCO3)nc(N)c2cc1OC` (stereo not drawn), for which the survival was 6.42 (inactive).

`CN(C)CCOC(c1ccc(Cl)cc1)c1ccccn1` (stereo not drawn): the survival is 2.92 (inactive).

As for `N[C@@H](C(=O)N[C@@H]1C(=O)N2C(C(=O)O)=C(Cl)CS[C@H]12)c1ccccc1`, the survival was 9 (inactive) and 6.75 (inactive).

`NCc1ccc(S(N)(=O)=O)cc1`: the survival is 13.4 (inactive).

For `Cc1ccc(C)c(OCCCC(C)(C)C(=O)O)c1`, the survival was 20.8 (inactive).

Turning to `NS(=O)(=O)c1cc2c(cc1C(F)(F)F)NC(Cc1ccccc1)NS2(=O)=O` (stereo not drawn), the survival is 3.67 (inactive).

On to `COc1ccc(OC)c(C(O)CNC(=O)CN)c1` (stereo not drawn), for which the survival is 18.8 (inactive).

For the molecule `OC(CCN1CCCC1)(c1ccccc1)C1CCCCC1` (stereo not drawn), the survival was 7.33 (inactive).

Consider `CCCNCC(O)COc1ccccc1C(=O)CCc1ccccc1` (stereo not drawn), for which the survival was 6.75 (inactive).

On to `C/C=C/C(=O)N(CC)c1ccccc1C`, for which the survival is 6.17 (inactive).

For `NC(=O)c1cnccn1`, the survival is 19.9 (inactive).

Turning to `COc1ccccc1OCC(O)COC(N)=O` (stereo not drawn), the survival is 33.1 (inactive).

Take `COC(=O)Nc1nc2ccc(C(=O)c3ccccc3)cc2[nH]1`: the survival was 1 (inactive).

For the molecule `Cn1cnc([N+](=O)[O-])c1Sc1ncnc2nc[nH]c12`, the survival is 7.25 (inactive).

As to `c1ccc2[nH]c(-c3cscn3)nc2c1`, the survival was 7.75 (inactive).

Consider `Cc1onc(-c2c(Cl)cccc2Cl)c1C(=O)N[C@@H]1C(=O)N2[C@@H]1SC(C)(C)[C@@H]2C(=O)O`, for which the survival was 4 (inactive).

In the case of `CO[C@@]1(NC(=O)Cc2cccs2)C(=O)N2C(C(=O)O)=C(COC(N)=O)CS[C@@H]21`, the survival was 2.08 (inactive).

With `CCc1cccc2c3c([nH]c12)C(CC)(CC(=O)O)OCC3` (stereo not drawn), the survival is 14.8 (inactive).

For the molecule `CC(C)(C)NCC(O)COc1cccc2c1C[C@H](O)[C@H](O)C2` (stereo partly drawn), the survival was 5.83 (inactive).

Test system in another test: not listed separately
The test can be described thus: P. berghei load reduction in hepatocytes – cell-based, HepG2, luciferase luminescence, HepG2 viability, primary screen (AID 624349; in the data active = parasite load remaining mostly below about 12%, no sharp cut-off; inactive = mostly above about 10%;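 note: 100% = mean of DMSO negative control wells on the same plate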). Particulars: P. berghei liver stage in HepG2, luciferase luminescence, concentration not given here; parasite load remaining: stronger effect = lower value; viability: measured here: HepG2 viability without parasites.
Broadly, the viability is a read-out of living cells in per cent, often relative to untreated cells. With `Nc1ncn([C@@H]2O[C@H](CO)[C@@H](O)[C@H]2O)c(=O)n1`, the parasite load remaining is 162% (inactive) and 170% (inactive) and 176% (inactive); the viability is 101% and 77.2% and 95%.

Regarding `Cc1ncc([N+](=O)[O-])n1CC(C)O` (stereo not drawn), the parasite load remaining is 136% (inactive) and 103% (inactive) and 36% (inactive); the viability was 85.3% and 77% and 71%.

As for `CN1CCCC(n2nc(Cc3ccc(Cl)cc3)c3ccccc3c2=O)CC1` (stereo not drawn), the viability was 75.4% and 180% and 64.4%; the parasite load remaining is 30% (inactive) and 46.4% (inactive) and 19.4% (inactive).

In the case of `COC1=CC(=O)C[C@@H](C)[C@]12Oc1c(Cl)c(OC)cc(OC)c1C2=O`, the viability is 139% and 48% and 184%; the parasite load remaining is 86.5% (inactive) and 55.9% (inactive) and 116% (inactive).

Consider `CN(CCOc1ccc(CC2SC(=O)NC2=O)cc1)c1ccccn1` (stereo not drawn), for which the viability is 80.3% and 91.8% and 74.9%.

Turning to `CCCCCCNC(=O)n1cc(F)c(=O)[nH]c1=O`, the parasite load remaining was 405% (inactive) and 109% (inactive); the viability is 90% and 80.4%.

Turning to `CN(C)CCc1c[nH]c2ccc(C[C@H]3COC(=O)N3)cc12`, the parasite load remaining was 65.6% (inactive) and 76.6% (inactive) and 61% (inactive); the viability was 90.7% and 99.3% and 74.3%.

Turning to `CC(C)(C)NCC(O)COc1cccc2c1C[C@H](O)[C@H](O)C2` (stereo partly drawn), the parasite load remaining is 69.2% (inactive) and 72.2% (inactive) and 65.4% (inactive); the viability is 124% and 85.6% and 141%.

`O=S(=O)(O)CCS`: the viability is 104% and 70.5% and 96.3%; the parasite load remaining is 51.7% (inactive) and 115% (inactive) and 24.6% (inactive).

A further test relates to Hepatitis C virus NS3 helicase. The test can be described thus: blockers of NS3h binding to ssDNA – biochemical, fluorescence polarization, LOPAC1280 library, primary screen (AID 687035; in the data active = inhibition above about 37%). The note with it: Purified HCV NS3 helicase, Cy5-dT15 ssDNA binding fluorescence polarization; stronger effect = higher value; concentration not given here.
By inhibition is commonly meant the change of the read-out against control, counted positive when it falls. For `OCCN1CCN(CCCN2c3ccccc3Sc3ccc(C(F)(F)F)cc32)CC1`, the inhibition is -2% (inactive).

For the molecule `NS(=O)(=O)c1cc2c(cc1Cl)NC=NS2(=O)=O`, the inhibition was -2% (inactive).

Turning to `Cc1ccccc1C(OCCN(C)C)c1ccccc1` (stereo not drawn), the inhibition is -2% (inactive).

For the molecule `COc1cc2nc(N(C)CCCNC(=O)C3CCCO3)nc(N)c2cc1OC` (stereo not drawn), the inhibition is -3% (inactive).

As to `Nc1ncn([C@@H]2O[C@H](CO)[C@@H](O)[C@H]2O)c(=O)n1`, the inhibition is -1% (inactive).

For the molecule `CCCNCC(O)COc1ccccc1C(=O)CCc1ccccc1` (stereo not drawn), the inhibition was -1% (inactive).

With `NC(=O)c1cnccn1`, the inhibition was 1% (inactive).

Consider `Cn1cnc([N+](=O)[O-])c1Sc1ncnc2nc[nH]c12`, for which the inhibition is -2% (inactive).

For the molecule `Clc1ccc2c(c1)C(N1CCNCC1)=Nc1ccccc1O2`, the inhibition is -4% (inactive).

With `CCc1cccc2c3c([nH]c12)C(CC)(CC(=O)O)OCC3` (stereo not drawn), the inhibition was -3% (inactive).

Turning to `O=c1[nH]cc(F)c(=O)[nH]1`, the inhibition was -1% (inactive).

Test system in the next test: not listed separately
The test can be described thus: compounds altering Cy5-DNA-NS3h complex signal – biochemical, LOPAC1280, artefact control for HCV NS3 helicase inhibitor project (AID 687037). The note with it: Cy5-DNA-NS3h complex fluorescence interference counterscreen. On the technique in general: Counterscreens check selectivity or assay interference.
Regarding `OCCN1CCN(CCCN2c3ccccc3Sc3ccc(C(F)(F)F)cc32)CC1`, the fluorescence ratio (interference) is 0.9 (inactive).

For the molecule `NS(=O)(=O)c1cc2c(cc1Cl)NC=NS2(=O)=O`, the fluorescence ratio (interference) is 0.9 (inactive).

Take `Cc1ccccc1C(OCCN(C)C)c1ccccc1` (stereo not drawn): the fluorescence ratio (interference) is 0.9 (inactive).

For `COc1cc2nc(N(C)CCCNC(=O)C3CCCO3)nc(N)c2cc1OC` (stereo not drawn), the fluorescence ratio (interference) is 1 (inactive).

For the molecule `Nc1ncn([C@@H]2O[C@H](CO)[C@@H](O)[C@H]2O)c(=O)n1`, the fluorescence ratio (interference) was 0.9 (inactive).

`CCCNCC(O)COc1ccccc1C(=O)CCc1ccccc1` (stereo not drawn): the fluorescence ratio (interference) is 1 (inactive).

Consider `NC(=O)c1cnccn1`, for which the fluorescence ratio (interference) was 1 (inactive).

For `Cn1cnc([N+](=O)[O-])c1Sc1ncnc2nc[nH]c12`, the fluorescence ratio (interference) is 1 (inactive).

For the molecule `Clc1ccc2c(c1)C(N1CCNCC1)=Nc1ccccc1O2`, the fluorescence ratio (interference) was 1 (inactive).

Regarding `CCc1cccc2c3c([nH]c12)C(CC)(CC(=O)O)OCC3` (stereo not drawn), the fluorescence ratio (interference) was 1 (inactive).

Consider `O=c1[nH]cc(F)c(=O)[nH]1`, for which the fluorescence ratio (interference) is 1 (inactive).
